Experimental findings from ChEMBL document CHEMBL4513216, “Probing the Open Global Health Chemical Diversity Library for Multistage-Active Starting Points for Next-Generation Antimalarials” (ACS Infect Dis, 2020) are described below.

Screen size: about 68,000 compounds; about 2,700 (4%) showed an effect of 50% or more. This is one part of a sample in which strong results are shown more often than they occur.

In the assay the test system is Plasmodium berghei. As to the kind of experiment: Screen against P. berghei liver stage (PbLuc), transformed with Luciferase, at 2uM. It counts as functional, HepG2. The settings on record: tested at 2 uM.
As to `O=c1[nH]c2nc(NCC3CCCO3)ncc2c(=O)n1-c1cccc(F)c1` (configuration not stated), the INHIBITION is given as 61.06%.
With `Cn1ccc(NC(=O)CN2C[C@@H]3CC[C@H]2CN(S(C)(=O)=O)C3)n1` the figure was 48.21%; with `CC(C)c1nc(C2CCCN2C(=O)c2cnc[nH]2)no1` (configuration not stated), -66%; with `CC(C)N1CCO[C@H]2CN(C(=O)c3ccncc3)C[C@H]21`, 19.96%.
With `CC(C)c1nn(C)c(N(C)C)c1CNC1CCN(CC2CC2)CC1` the figure was 10.61%.
With `C[C@@H]1CN(CC(C)(C)N2CCOCC2)C[C@@]1(O)C1CC1` the figure was -10.59%; with `Cc1ccc(CN2CC[C@H]3OCC[C@@]3(COCC(=O)N(C)C)C2)s1`, -14.52%.
For the molecule `CN(CC1Cc2ccccc2CN1C)c1nc(N)nc2c1CCNCC2` (configuration not stated), the INHIBITION was 52.98%.
The same measure for `c1cncc(COCc2cncc3c2CCN(Cc2ccoc2)C3)c1`: 25.5%; for `CC(C)(C(=O)NCC(=O)NCc1ccccc1)c1ccccc1F`: -3.22%.
`N#Cc1ccccc1CNC(C(=O)N1CCOCC1)c1ccccc1` (configuration not stated): the INHIBITION was -13.11%.
With `CCCC(=O)N1CCC(c2cc3cccnc3c(O)n2)CC1` the figure was 4.48%.
As for `COCc1cc(CNC(=O)c2c(O)cccc2O)n[nH]1`, the INHIBITION was 30.93%.
For `Cc1nc(N2CCCC2)nc2c1CCN(C(=O)NC1CCCC1)CC2`, the INHIBITION stood at 40.28%.
The same measure for `COCc1nn(C(C)C)c2c1CCN(Cc1ccoc1)C2`: 6.35%.
With `O=C(NCCCNC(=O)C1CCC1)NCCn1cccc1` the figure was 7.33%.
With `Cc1nc(CN2CCCC(NCc3cccc4ccccc34)C2)no1` (configuration not stated), the INHIBITION is 29.54%.
With `CCC[C@@H]1CN(Cc2cc(C#N)n(C)c2C)C[C@H]1NS(C)(=O)=O` the figure was 1.88%.
The same measure for `CCc1cn[nH]c1C1CCCN(C(=O)c2ncoc2C(C)C)C1` (configuration not stated): 27.85%; for `Cn1c(C(F)(F)F)nn(CCNC(=O)Nc2ccccc2Cl)c1=O`: 64.74%; for `O=C(CCCn1cncn1)N1CCCC1c1nc(-c2ccccc2)no1` (configuration not stated): 48.21%.
The same measure for `Cc1ccc([C@@H]2CN(C(=O)c3cc(C)no3)C[C@H]2NC(=O)C2CC2)cc1`: 0.94%.
In the case of `CN(Cc1ccc(F)cc1)C(=O)CN1CCCC(Cn2cncn2)C1` (configuration not stated), the INHIBITION is on record as 2.08%.
The same measure for `Cc1noc(C)c1CN1C(=O)[C@@H]2CC[C@H]1CN(Cc1cccc(O)c1)C2`: 30.42%.
On to `Cc1nnc(SCCC(=O)N(C)Cc2ccc(F)cc2Cl)[nH]1`, for which the INHIBITION was 52.98%.
With `COc1c(CNC2CCN(C(C)(C)C)CC2)c(C(C)C)nn1C` the figure was 51.19%; with `COc1cccc(CC2(C(=O)O)CCN(c3ccc(Cl)cn3)CC2)c1`, 7.67%; with `CCc1cc(CNCc2ccccc2N(C)C2CCN(C)CC2)on1`, -19.27%.
`CC(=O)N1CCC(N2CCOC(CC3CCCCC3)C2)CC1` (configuration not stated): the INHIBITION is on record as 56.69%.
The same measure for `Cc1cn2c(n1)C(CNCC1=Cc3cc(Cl)ccc3OC1)CCC2` (configuration not stated): 9.21%; for `CN(CC(=O)N1CCOCC(CO)C1)Cc1ccccn1` (configuration not stated): 14.96%; for `CNC(=O)CN1CCOCC12CCN(C(=O)c1ccccc1)CC2`: -41.11%.
With `CN(C)c1ncc(CNC(=O)Nc2ccc(C(F)(F)F)cc2)n1C` the figure was 47.59%.
Turning to `CCCNC(=O)CCNC(=O)c1ccccc1N1CCOCC1`, the INHIBITION worked out at -21.71%.
The same measure for `NC(=O)NC(=O)CCSc1ccccc1Cl`: 12.14%; for `O=C(Cc1cccs1)NCC1(O)CCSCC1`: 52.85%.
With `Cc1ncccc1NC(=O)[C@H]1C[C@@H]2CCN(Cc3ccsc3)C[C@H]2O1` the figure was -30.39%; with `CCCn1nnnc1CN(C)C(C)c1ccc(C)cc1` (configuration not stated), 67.28%; with `Cc1ccc(CN(C(=O)NCC2CCS(=O)(=O)C2)C2CC2)o1` (configuration not stated), 26.39%.
With `Cc1nc[nH]c1CNCc1cccnc1N(C)C1CCCCC1` the figure was -15.91%.
For the molecule `Cc1cc(C)c(CNC(=O)NCCCNc2ccccn2)c(=O)[nH]1`, the INHIBITION is reported as 34.65%.
Regarding `O=C([C@H]1CC[C@@H]2[C@@H](CCN2Cc2nccs2)O1)N1CCOCC1`, the INHIBITION came to 77.07%.
With `O=C(NCCN1CCOCC1)c1cnc(Cc2ccc(F)cc2)s1` the figure was -42.16%; with `Cc1nc(-c2ccccc2)n(CC(=O)NC2CCCC2)n1`, 37.68%.
For `CCc1nc(C)c(C(=O)N(C)Cc2cnc3ccccn23)o1`, the INHIBITION turned out to be 52.81%.
With `Cc1ccc(C)c(CS(=O)(=O)CC(=O)NCCCOC(C)C)c1` the figure was 22.1%; with `CCS(=O)(=O)N1CC[C@@H]2[C@H](CC1)N(CC(C)C)CCS2(=O)=O`, 40.5%; with `COc1ccnc(N2C[C@H]3CC[C@@H](C2)N(CC2CCC2)C3=O)n1`, -24.7%.
With `COc1ccc2c(c1)CC(NCCCn1cc(C)cn1)CC2` (configuration not stated) the figure was -0.75%; with `COCC(=O)N1CCN(C(=O)Cc2cccs2)[C@H]2CS(=O)(=O)C[C@H]21`, 54.47%; with `O=C(NC1CC1)[C@@H]1CCO[C@@H]2CCN(CCc3ccccc3)C[C@@H]21`, 8.88%.
The same measure for `Cc1nc(C(=O)N[C@H]2COC[C@@H]2N2CCCCC2)cs1`: 11.19%.
Take `Cc1cc(C(F)(F)F)nn1CCNC(=O)C(C)n1ccnc1C(C)C` (configuration not stated): the INHIBITION was -4.93%.
In the case of `O=C(CN1CC(c2nc(-c3ccco3)no2)C1)NCC1CCCO1` (configuration not stated), the INHIBITION worked out at 23.01%.
With `CO[C@@H]1CC[C@H]2[C@H]1OCCN2C(=O)c1ccc(C)nc1` the figure was 29.89%; with `CC1CCN(CC(O)CNc2ccc(Cl)cn2)CC1` (configuration not stated), 58.9%.
For `COc1ccc(-c2nnc(SC(C)C(=O)NCC(C)C)[nH]2)c(OC)c1` (configuration not stated), the INHIBITION worked out at 59.18%.
The same measure for `COCC(O)CN(C)C(=O)NCc1ccc(-c2ccn[nH]2)cc1` (configuration not stated): -0.21%.
With `Cc1noc(C)c1CNC(=O)C(C)Oc1ccccc1F` (configuration not stated) the figure was -23.17%; with `CN(C)CCN1C2(CCN(Cc3nccs3)C2)c2ccccc2S1(=O)=O` (configuration not stated), 31.25%.
With `CN1CCC(N(C)CCC(=O)N2CCC(Cc3ccc(F)cc3)CC2)C1` (configuration not stated) the figure was 20.36%; with `CCN1CCNC(=O)C12CCN(C(=O)Cc1ccccn1)CC2`, 31.84%.
As for `c1cc(-c2cncc(C3CCNCC3)n2)n[nH]1`, the INHIBITION is given as 29.25%.
With `COC(=O)[C@H]1CN(C(C)=O)CCN1C(C)=O` the figure was 56.21%; with `CCc1nc(CN2CCCC2c2c(C)nn(C)c2OC)no1` (configuration not stated), 23.94%.
With `O=C(CC1CC1)N1CCC2(COCc3cnc(N4CCOCC4)nc32)C1` (configuration not stated) the figure was 51.72%.
The same measure for `CC(C)c1ccc(-n2cc(O)c(C(=O)N3CCC(C(N)=O)CC3)n2)cc1`: -40.06%; for `NCC1[C@H]2CN(Cc3cccc(Cl)c3)C[C@@H]12` (some centres not stated): 45.77%.
With `CCC(CC)n1nc(C)cc1NC(=O)C1CCCO1` (configuration not stated), the INHIBITION worked out at 53.61%.
The same measure for `Cn1ccnc1CN1CCC2(CC1)CCN(Cc1ccoc1)C2`: -78.53%.
The same measure for `COc1cc(CCC(=O)NC(C)C(=O)O)ccc1OCC(F)(F)F` (configuration not stated): -16.42%; for `Fc1ccc(-c2noc3c2CN(CC2CC2)CC3)cc1F`: 21.49%; for `Cc1cccc(CNC(Cc2ccsc2)c2nccs2)n1` (configuration not stated): 24.13%.
The same measure for `CCOc1ncccc1NC(=O)NC1CCN(S(C)(=O)=O)CC1`: -68.26%; for `CNc1cccc(C2CCCN(C(=O)c3ccncc3)C2)n1` (configuration not stated): 52.89%.
`Fc1ccc(CN2CCCn3cnc(COCC4CC4)c3C2)cc1`: the INHIBITION was 25.48%.
With `O=C(CCCc1ncc(-c2ccccc2)o1)N1CCN(CCO)CC1` the figure was 56.67%.
With `COCC[C@]1(O)CCN(Cc2nc(C)c(C)s2)C[C@H]1C` the figure was 11.48%.
With `COCCN1CCN(C(C)C(=O)Nc2ccnn2C(C)C)CC1` (configuration not stated) the figure was 23.86%.
For `c1cnn(C[C@@H]2C[C@@H]3CN(CC4CC4)CC[C@@H]3N2c2nccs2)c1`, the INHIBITION is recorded as -11.68%.
With `Cc1cccc(OCCC(=O)N2CCCN(CC(N)=O)CC2)c1C` the figure was -5.2%; with `Cc1cc(C(=O)N2CCCC(c3ccc(C(=O)O)cc3)C2)c(C)o1` (configuration not stated), -56.9%.
With `CC(C)OCc1ccccc1CNC(=O)C(C)(C)C` the figure was -26.08%; with `COc1ccccc1C(=O)N1CCC(Oc2ccc(C#N)cn2)CC1`, 64.74%; with `CC(C)c1ccc(OCC(=O)NS(=O)(=O)c2cccnc2)cc1`, -1.85%.
With `CCOc1cc(NC(=O)N(C)Cc2ncnn2C)ccc1C` the figure was 31.51%; with `Fc1ccc2c(c1)C1(CCNCC1)CC2NC1CC1` (configuration not stated), 21.32%.
On to `Cc1cc(C2CCCN(S(=O)(=O)c3cn[nH]c3)C2)ccn1` (configuration not stated), for which the INHIBITION is 49.07%.
With `c1ccc(CN2Cc3ccnn3CC(COCc3cccnc3)C2)nc1` (configuration not stated) the figure was 50.32%; with `Cc1ccc(C(=O)N2CC(C(N)=O)O[C@H](C)C2)c(F)c1` (some centres not stated), -41.96%.
Consider `CCCNC(c1ccc(F)cc1)c1cccnc1` (configuration not stated), for which the INHIBITION is 26.18%.
The same measure for `CCN(CC)C(=O)c1ccc(Cl)c(NC(=O)c2cnc(C)cn2)c1`: 20.71%.
The same measure for `CCc1nc2ccccc2c(=O)n1CC1(O)CCN(CC(=O)OC)CC1`: 28.64%; for `Cc1nc(CN2CCc3cc(C(=O)O)c(N(C)C)nc3CC2)cs1`: 63.04%; for `COCCC(=O)NC(C)(C(N)=O)c1cccc(Cl)c1` (configuration not stated): 7.37%.
The same measure for `CC(C)Cc1nc(CSCC(=O)N2CCC(C)CC2)no1`: -32.8%; for `O=c1[nH]c(NCCCO)nc2c1C1(CCCC1)Cc1ccccc1-2`: 43.82%; for `CC(c1ccc(F)cc1)N1CCN(Cc2nccn2C)CC1` (configuration not stated): 5.09%.
As to `c1cnn(CC2CN(Cc3ccc(-n4ccnc4)cc3)CCO2)c1` (configuration not stated), the INHIBITION is given as 53.03%.
With `CC(NC(=O)Cn1cccn1)c1cccnc1` (configuration not stated) the figure was 42.58%; with `Cc1cnn(CC2CCCN2C(=O)CCc2ccncc2)c1` (configuration not stated), -5.39%.
The same measure for `CCOCC(O)CN1CCN(C(=O)CC(C)C)CC1` (configuration not stated): -38.96%.
With `CNS(=O)(=O)c1ccsc1C(=O)OC` the figure was -12.44%; with `CCN1CCOCC2(CCCN(C(=O)c3cccc(O)c3)C2)C1` (configuration not stated), 24.36%; with `O=S(=O)(Cc1cccc(Cl)c1)CC(O)Cn1cccn1` (configuration not stated), -17.17%.
As to `CC(C)N1CCC(CC(=O)NCc2cc(O)ncn2)CC1`, the INHIBITION is 12.17%.
For the molecule `COc1c(Cl)cccc1NCc1csc(NC(C)=O)n1`, the INHIBITION is -49.16%.
The same measure for `CN(CCc1ccncc1)Cc1nccn1Cc1ccccc1`: 33.78%.
With `CN(C)C[C@@H]1CN(C(=O)c2cc(-c3ccccc3)n[nH]2)C[C@@H]1CO` the figure was -40.44%; with `Fc1ccccc1-c1cccc(C2CCCN(C3CCOCC3)C2)n1` (configuration not stated), 25.4%.
`CC(C)CN1CCNC(=O)C12CCN(S(=O)(=O)c1ccc(F)cc1)CC2`: the INHIBITION turned out to be 55.66%.
Regarding `CCN(CC)C(=O)CN1CCC2(C=Cc3cc(Cl)c(C)cc3O2)CC1`, the INHIBITION was found to be 1.4%.
Consider `CCn1c(CN2CCCN(C(=O)OC)CC2)nc2c(F)cccc21`, for which the INHIBITION worked out at 20.28%.
With `COc1ccc(-c2nnc(SCC(=O)NCC(C)C)[nH]2)c(OC)c1` the figure was -8.24%; with `CNC(=O)CC1CCN(C(=O)NCc2coc3ccccc23)CC1`, 53.81%.
The same measure for `O=C(c1ccc2cc[nH]c2c1)N1CCC(Nc2cccnn2)CC1`: -16.42%; for `COC(=O)CN(C(=O)C(C)c1c(F)cccc1F)c1cccc(C)n1` (configuration not stated): -23.76%.
